From PMC11006913

Legend:
Experiment in all cases: PBM; 200 nM protein, PBS
Settings in all cases: dsDNA, one strand shown
HOXA4 [1] = biological target: HOXA4 (Homo sapiens, UniProt Q00056 201-287, W262R)
HOXA2 [2] = biological target: HOXA2 (Homo sapiens, UniProt O43364 129-215, R185T)
HOXA4 [3] = biological target: HOXA4 (Homo sapiens, UniProt Q00056 201-287, R217L)
HOXA2 [4] = biological target: HOXA2 (Homo sapiens, UniProt O43364 129-215, R185K)
HOXA4 [5] = biological target: HOXA4 (Homo sapiens, UniProt Q00056 201-287)
Sequence of HOXA4 (Homo sapiens, UniProt Q00056 201-287) (Q00056 201-287): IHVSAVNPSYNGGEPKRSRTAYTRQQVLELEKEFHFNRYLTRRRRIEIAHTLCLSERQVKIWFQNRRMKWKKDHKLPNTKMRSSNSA

VAX1 [6] = biological target: VAX1 (Homo sapiens, UniProt Q5SQQ9 86-172)
Sequence of VAX1 (Homo sapiens, UniProt Q5SQQ9 86-172) (Q5SQQ9 86-172): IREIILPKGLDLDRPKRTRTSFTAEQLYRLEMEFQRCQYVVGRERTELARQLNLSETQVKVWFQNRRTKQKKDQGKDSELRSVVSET

VAX1 [7] = biological target: VAX1 (Homo sapiens, UniProt Q5SQQ9 86-172, T142I)
Sequence of VAX1 (Homo sapiens, UniProt Q5SQQ9 86-172, T142I) (Q5SQQ9 86-172 T142I): as the sequence (Q5SQQ9 86-172) above, with T57I counted along it

HOXA2 [8] = biological target: HOXA2 (Homo sapiens, UniProt O43364 129-215, Y150S)
Sequence of HOXA2 (Homo sapiens, UniProt O43364 129-215, Y150S) (O43364 129-215 Y150S): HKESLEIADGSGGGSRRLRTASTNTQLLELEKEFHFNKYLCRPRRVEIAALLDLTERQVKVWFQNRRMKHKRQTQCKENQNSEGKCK

HOXA4 [9] = biological target: HOXA4 (Homo sapiens, UniProt Q00056 201-287, W262F)
Sequence of HOXA4 (Homo sapiens, UniProt Q00056 201-287, W262F) (Q00056 201-287 W262F): as the sequence (Q00056 201-287) above, with W62F counted along it

HOXA2 [10] = biological target: HOXA2 (Homo sapiens, UniProt O43364 129-215)
Sequence of HOXA2 (Homo sapiens, UniProt O43364 129-215) (O43364 129-215): as the sequence (O43364 129-215 Y150S) above, with S22Y counted along it

VAX1 [11] = biological target: VAX1 (Homo sapiens, UniProt Q5SQQ9 86-172, K157R)
Sequence of VAX1 (Homo sapiens, UniProt Q5SQQ9 86-172, K157R) (Q5SQQ9 86-172 K157R): as the sequence (Q5SQQ9 86-172) above, with K72R counted along it

HOXB6 [12] = biological target: HOXB6 (Homo sapiens, UniProt P17509 132-218, K202E)
Sequence of HOXB6 (Homo sapiens, UniProt P17509 132-218, K202E) (P17509 132-218 K202E): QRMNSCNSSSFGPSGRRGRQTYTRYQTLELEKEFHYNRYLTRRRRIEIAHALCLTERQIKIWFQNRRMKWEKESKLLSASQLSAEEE

HOXB6 [13] = biological target: HOXB6 (Homo sapiens, UniProt P17509 132-218)
Sequence of HOXB6 (Homo sapiens, UniProt P17509 132-218) (P17509 132-218): as the sequence (P17509 132-218 K202E) above, with E71K counted along it

ALX3 [14] = biological target: ALX3 (Homo sapiens, UniProt O95076 139-225, N203Q)
Sequence of ALX3 (Homo sapiens, UniProt O95076 139-225, N203Q) (O95076 139-225 N203Q): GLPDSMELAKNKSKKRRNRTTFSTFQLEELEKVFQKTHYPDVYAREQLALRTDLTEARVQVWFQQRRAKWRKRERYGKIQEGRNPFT

ALX3 [15] = biological target: ALX3 (Homo sapiens, UniProt O95076 139-225)
Sequence of ALX3 (Homo sapiens, UniProt O95076 139-225) (O95076 139-225): as the sequence (O95076 139-225 N203Q) above, with Q65N counted along it

ALX3 [16] = biological target: ALX3 (Homo sapiens, UniProt O95076 139-225, L168Q)
Sequence of ALX3 (Homo sapiens, UniProt O95076 139-225, L168Q) (O95076 139-225 L168Q): as the sequence (O95076 139-225 N203Q) above, with L30Q, Q65N counted along it

ALX3 [17] = biological target: ALX3 (Homo sapiens, UniProt O95076 139-225, L168V)
Sequence of ALX3 (Homo sapiens, UniProt O95076 139-225, L168V) (O95076 139-225 L168V): as the sequence (O95076 139-225 N203Q) above, with L30V, Q65N counted along it

ALX3 [18] = biological target: ALX3 (Homo sapiens, UniProt O95076 139-225, N203S)
Sequence of ALX3 (Homo sapiens, UniProt O95076 139-225, N203S) (O95076 139-225 N203S): as the sequence (O95076 139-225 N203Q) above, with Q65S counted along it

MSX2 [19] = biological target: MSX2 (Homo sapiens, UniProt P35548 130-214, R199I)
Sequence of MSX2 (Homo sapiens, UniProt P35548 130-214, R199I) (P35548 130-214 R199I): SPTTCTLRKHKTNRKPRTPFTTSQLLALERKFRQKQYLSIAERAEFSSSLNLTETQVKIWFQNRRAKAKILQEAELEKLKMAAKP

MSX2 [20] = biological target: MSX2 (Homo sapiens, UniProt P35548 130-214)
Sequence of MSX2 (Homo sapiens, UniProt P35548 130-214) (P35548 130-214): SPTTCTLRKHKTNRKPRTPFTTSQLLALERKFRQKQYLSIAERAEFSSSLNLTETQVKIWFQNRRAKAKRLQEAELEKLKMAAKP

MSX2 [21] = biological target: MSX2 (Homo sapiens, UniProt P35548 130-214, F161Y)
Sequence of MSX2 (Homo sapiens, UniProt P35548 130-214, F161Y) (P35548 130-214 F161Y): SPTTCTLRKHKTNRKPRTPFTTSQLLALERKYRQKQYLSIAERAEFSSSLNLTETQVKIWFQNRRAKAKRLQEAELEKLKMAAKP

HOXD13 [22] = biological target: HOXD13 (Homo sapiens, UniProt P35453 263-343, T313R)
Sequence of HOXD13 (Homo sapiens, UniProt P35453 263-343, T313R) (P35453 263-343 T313R): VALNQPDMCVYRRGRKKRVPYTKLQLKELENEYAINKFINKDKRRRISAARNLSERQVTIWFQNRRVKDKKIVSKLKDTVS

HOXD13 [23] = biological target: HOXD13 (Homo sapiens, UniProt P35453 263-343)
Sequence of HOXD13 (Homo sapiens, UniProt P35453 263-343) (P35453 263-343): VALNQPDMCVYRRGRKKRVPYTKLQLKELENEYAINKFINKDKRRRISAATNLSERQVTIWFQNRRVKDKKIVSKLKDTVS

HOXD13 [24] = biological target: HOXD13 (Homo sapiens, UniProt P35453 263-343, T313A)
Sequence of HOXD13 (Homo sapiens, UniProt P35453 263-343, T313A) (P35453 263-343 T313A): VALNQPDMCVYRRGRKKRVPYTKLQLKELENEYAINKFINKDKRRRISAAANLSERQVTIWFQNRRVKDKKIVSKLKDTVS

Sequence of HOXA4 (Homo sapiens, UniProt Q00056 201-287, W262R) (Q00056 201-287 W262R): as the sequence (Q00056 201-287) above, with W62R counted along it
Sequence of HOXA4 (Homo sapiens, UniProt Q00056 201-287, R217L) (Q00056 201-287 R217L): as the sequence (Q00056 201-287) above, with R17L counted along it
Sequence of HOXA2 (Homo sapiens, UniProt O43364 129-215, R185K) (O43364 129-215 R185K): as the sequence (O43364 129-215 Y150S) above, with S22Y, R57K counted along it
Sequence of HOXA2 (Homo sapiens, UniProt O43364 129-215, R185T) (O43364 129-215 R185T): as the sequence (O43364 129-215 Y150S) above, with S22Y, R57T counted along it

## ATAATGAG
HOXA4 [1]
  binding signal: 10.5 upbm affinity estimate (log intensity, higher = more binding, comparable within an allelic series)
HOXA2 [2]
  binding signal: 12.5 upbm affinity estimate (log intensity, higher = more binding, comparable within an allelic series)
HOXA4 [3]
  binding signal: 11.8 upbm affinity estimate (log intensity, higher = more binding, comparable within an allelic series)
HOXA2 [4]
  binding signal: 13.2 upbm affinity estimate (log intensity, higher = more binding, comparable within an allelic series)
HOXA4 [5]
  binding signal: 13.6 upbm affinity estimate (log intensity, higher = more binding, comparable within an allelic series)
VAX1 [6]
  binding signal: 12.8 upbm affinity estimate (log intensity, higher = more binding, comparable within an allelic series)
VAX1 [7]
  binding signal: 12.6 upbm affinity estimate (log intensity, higher = more binding, comparable within an allelic series)
HOXA2 [8]
  binding signal: 10.8 upbm affinity estimate (log intensity, higher = more binding, comparable within an allelic series)
HOXA4 [9]
  binding signal: 11.2 upbm affinity estimate (log intensity, higher = more binding, comparable within an allelic series)
HOXA2 [10]
  binding signal: 12.3 upbm affinity estimate (log intensity, higher = more binding, comparable within an allelic series)
VAX1 [11]
  binding signal: 12.5 upbm affinity estimate (log intensity, higher = more binding, comparable within an allelic series)

## GCCCCCAC
HOXA4 [1]
  binding signal: 9.79 upbm affinity estimate (log intensity, higher = more binding, comparable within an allelic series)
HOXB6 [12]
  binding signal: 9.03 upbm affinity estimate (log intensity, higher = more binding, comparable within an allelic series)
HOXA4 [3]
  binding signal: 9.73 upbm affinity estimate (log intensity, higher = more binding, comparable within an allelic series)
HOXA4 [5]
  binding signal: 9.63 upbm affinity estimate (log intensity, higher = more binding, comparable within an allelic series)
HOXA4 [9]
  binding signal: 9.84 upbm affinity estimate (log intensity, higher = more binding, comparable within an allelic series)
HOXB6 [13]
  binding signal: 8.92 upbm affinity estimate (log intensity, higher = more binding, comparable within an allelic series)

## CCGGCTCC
HOXA4 [1]
  binding signal: 9.74 upbm affinity estimate (log intensity, higher = more binding, comparable within an allelic series)
HOXA4 [3]
  binding signal: 9.52 upbm affinity estimate (log intensity, higher = more binding, comparable within an allelic series)
ALX3 [14]
  binding signal: 7.7 upbm affinity estimate (log intensity, higher = more binding, comparable within an allelic series)
HOXA4 [5]
  binding signal: 9.48 upbm affinity estimate (log intensity, higher = more binding, comparable within an allelic series)
ALX3 [15]
  binding signal: 7.5 upbm affinity estimate (log intensity, higher = more binding, comparable within an allelic series)
ALX3 [16]
  binding signal: 7.65 upbm affinity estimate (log intensity, higher = more binding, comparable within an allelic series)
ALX3 [17]
  binding signal: 7.64 upbm affinity estimate (log intensity, higher = more binding, comparable within an allelic series)
HOXA4 [9]
  binding signal: 9.75 upbm affinity estimate (log intensity, higher = more binding, comparable within an allelic series)
ALX3 [18]
  binding signal: 7.7 upbm affinity estimate (log intensity, higher = more binding, comparable within an allelic series)

## CCTGGGCG
HOXA4 [1]
  binding signal: 9.75 upbm affinity estimate (log intensity, higher = more binding, comparable within an allelic series)
HOXA4 [3]
  binding signal: 9.75 upbm affinity estimate (log intensity, higher = more binding, comparable within an allelic series)
HOXA4 [5]
  binding signal: 9.75 upbm affinity estimate (log intensity, higher = more binding, comparable within an allelic series)
HOXA4 [9]
  binding signal: 9.8 upbm affinity estimate (log intensity, higher = more binding, comparable within an allelic series)

## AGGGCGGG
HOXA4 [1]
  binding signal: 9.85 upbm affinity estimate (log intensity, higher = more binding, comparable within an allelic series)
HOXA4 [3]
  binding signal: 9.99 upbm affinity estimate (log intensity, higher = more binding, comparable within an allelic series)
MSX2 [19]
  binding signal: 9.58 upbm affinity estimate (log intensity, higher = more binding, comparable within an allelic series)
HOXA4 [5]
  binding signal: 10 upbm affinity estimate (log intensity, higher = more binding, comparable within an allelic series)
MSX2 [20]
  binding signal: 9.55 upbm affinity estimate (log intensity, higher = more binding, comparable within an allelic series)
MSX2 [21]
  binding signal: 9.62 upbm affinity estimate (log intensity, higher = more binding, comparable within an allelic series)
HOXA4 [9]
  binding signal: 10.1 upbm affinity estimate (log intensity, higher = more binding, comparable within an allelic series)

## CCCCAAGG
HOXA4 [1]
  binding signal: 9.82 upbm affinity estimate (log intensity, higher = more binding, comparable within an allelic series)
HOXA4 [3]
  binding signal: 9.69 upbm affinity estimate (log intensity, higher = more binding, comparable within an allelic series)
HOXD13 [22]
  binding signal: 9.45 upbm affinity estimate (log intensity, higher = more binding, comparable within an allelic series)
HOXD13 [23]
  binding signal: 9.55 upbm affinity estimate (log intensity, higher = more binding, comparable within an allelic series)
HOXA4 [5]
  binding signal: 9.65 upbm affinity estimate (log intensity, higher = more binding, comparable within an allelic series)
HOXD13 [24]
  binding signal: 9.53 upbm affinity estimate (log intensity, higher = more binding, comparable within an allelic series)
HOXA4 [9]
  binding signal: 9.86 upbm affinity estimate (log intensity, higher = more binding, comparable within an allelic series)

## ATCCCCCC
HOXA4 [1]
  binding signal: 9.64 upbm affinity estimate (log intensity, higher = more binding, comparable within an allelic series)
HOXA2 [2]
  binding signal: 7.17 upbm affinity estimate (log intensity, higher = more binding, comparable within an allelic series)
HOXA4 [3]
  binding signal: 9.49 upbm affinity estimate (log intensity, higher = more binding, comparable within an allelic series)
ALX3 [14]
  binding signal: 7.65 upbm affinity estimate (log intensity, higher = more binding, comparable within an allelic series)
HOXA2 [4]
  binding signal: 10.1 upbm affinity estimate (log intensity, higher = more binding, comparable within an allelic series)
HOXA4 [5]
  binding signal: 9.5 upbm affinity estimate (log intensity, higher = more binding, comparable within an allelic series)
ALX3 [15]
  binding signal: 7.91 upbm affinity estimate (log intensity, higher = more binding, comparable within an allelic series)
ALX3 [16]
  binding signal: 7.61 upbm affinity estimate (log intensity, higher = more binding, comparable within an allelic series)
ALX3 [17]
  binding signal: 7.58 upbm affinity estimate (log intensity, higher = more binding, comparable within an allelic series)
HOXA2 [8]
  binding signal: 10.4 upbm affinity estimate (log intensity, higher = more binding, comparable within an allelic series)
HOXA4 [9]
  binding signal: 9.46 upbm affinity estimate (log intensity, higher = more binding, comparable within an allelic series)
ALX3 [18]
  binding signal: 7.67 upbm affinity estimate (log intensity, higher = more binding, comparable within an allelic series)
HOXA2 [10]
  binding signal: 7.3 upbm affinity estimate (log intensity, higher = more binding, comparable within an allelic series)
